# Reference: PubChem BioAssay (NCATS)
# Results filed as inconclusive are left out. Entries that show only a call come without a potency. Unmarked numbers belong to inactive results. Active and inactive are the calls of the source. Unless noted, the call rests on the fitted dose curve; in most records, active means well fitted curve in the direction sought with a large enough effect; inconclusive means small, poorly fitted or top-dose-only effect, or another doubt; inactive means no such curve, though single readings can be large; an effect the other way counts as inactive or inconclusive.
# Assays:
# [1] = molecular target: Aldehyde dehydrogenase, mitochondrial (Homo sapiens) (UniProt P05091); experiment: qHTS for Inhibitors of the Aldehyde Dehydrogenase Family (ALDH2) Confirmatory screens (AID 2061303; active means well fitted inhibition curve with a large enough effect; title and protocol of this record describe different tests; further: nearly all actives have a fitted effect of over 45% in size; further: potency means the concentration at half of the fitted maximal effect)
# [2] = qHTS for Inhibitors of the Aldehyde Dehydrogenase Family (ALDH1A2, ALDH1A3, ALDH2, ALDH3A1) (AID 2061307); further: nearly all actives have a fitted effect of over 50% in size; on potency: test system not described further here; potency means the concentration at half of the fitted maximal effect
# [3] = molecular target: Aldehyde dehydrogenase, mitochondrial (Homo sapiens) (UniProt P05091); experiment: qHTS for Inhibitors of the Aldehyde Dehydrogenase Family (ALDH2) Primary screen (AID 2061308); further: nearly all actives have a fitted effect of over 55% in size; further: potency means the concentration at half of the fitted maximal effect
# [4] = molecular target: Retinaldehyde dehydrogenase 3 (Homo sapiens) (UniProt P47895); experiment: qHTS for Inhibitors of the Aldehyde Dehydrogenase Family (ALDH1A3) Confirmatory screens (AID 2061311); further: nearly all actives have a fitted effect of over 60% in size; further: potency means the concentration at half of the fitted maximal effect
# [5] = molecular target: Retinaldehyde dehydrogenase 3 (Homo sapiens) (UniProt P47895); experiment: qHTS for Inhibitors of the Aldehyde Dehydrogenase Family (ALDH1A3) Primary screen (AID 2061315)
# [6] = molecular target: Aldehyde dehydrogenase 1A1 (Homo sapiens) (UniProt P00352); experiment: qHTS for Inhibitors of the Aldehyde Dehydrogenase Family (ALDH1A1) Confirmatory screens (AID 2061316); further: nearly all actives have a fitted effect of over 65% in size; further: potency means the concentration at half of the fitted maximal effect
# [7] = molecular target: Retinaldehyde dehydrogenase 3 (Homo sapiens) (UniProt P47895); experiment: qHTS for Inhibitors of the Aldehyde Dehydrogenase Family (ALDH1A3) Validation screen (AID 2061312); further: nearly all actives have a fitted effect of over 45% in size
# [8] = molecular target: Retinal dehydrogenase 2 (Homo sapiens) (UniProt O94788); experiment: qHTS for Inhibitors of the Aldehyde Dehydrogenase Family (ALDH1A2) Confirmation screens (AID 2061314); further: nearly all actives have a fitted effect of over 65% in size; further: potency means the concentration at half of the fitted maximal effect
# [9] = BET inhibitor-based combinations targeting novel dependencies in MECOM-rearranged (r) AML: AML-191 cell line (AID 2202236; further: potency means the concentration at half of the fitted maximal effect; nearly all actives have a fitted effect of over 35% in size)
# Method in brief: (§1)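 Each compound was tested at eleven concentrations on cells seeded at 500/well. After two days' incubation, ATP-based luminescence reported viability; responses relative to DMSO and blank wells yielded AUC and cell-line-centred Z-AUC.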
# [10] = BET inhibitor-based combinations targeting novel dependencies in MECOM-rearranged (r) AML: AML-194 cell line (AID 2202237; further: potency means the concentration at half of the fitted maximal effect; nearly all actives have a fitted effect of over 40% in size)
# Method in brief: as §1
SMILES,Potency [1],Potency [2],Potency [3],Potency [4],Potency [5],Potency [6],Potency [7],Potency [8],Potency [9],Potency [10]
O=C(c1ccc(-c2cc(O)c3ncccc3c2)cc1)N1CCNCC1,inactive,inactive,inactive,11.3 µM (active),inactive,inactive,–,–,–,–
Cc1cccc(C)c1-n1c(SCC(=O)NCCCCCC(=O)O)nnc1-c1cccc([S+](=O)([O-])N2CCCC2)c1,inactive,inactive,inactive,inactive,inactive,inactive,–,–,–,–
N=c1c2c(ncn1-c1ccccc1)Oc1ccc3ccccc3c1C2c1ccc2c(c1)CCO2 (centres undefined),14.1 µM (active),7.08 µM (active),inactive,15.8 µM (active),inactive,31.6 µM (active),–,–,–,–
CC1(C)S[C@@H]2[C@H](NC(=O)[C@H](NC(=O)N3CCN(S(C)(=O)=O)C3=O)c3ccccc3)C(=O)N2[C@H]1C(=O)O,inactive,inactive,inactive,–,inactive,inactive,inactive,inactive,–,–
Fc1cc(Nc2nc(-c3ccncc3)nc3ccccc23)ccc1N1CCNCC1,inactive,inactive,inactive,–,inactive,–,–,inactive,–,–
CCOc1ccc(C(=O)Nc2ccc(-c3nc4ccccc4[nH]3)cc2)cc1,inactive,inactive,inactive,inactive,inactive,inactive,–,–,–,–
COc1ccc(C2Nc3ccccc3C(=O)N2Cc2ccccc2)cc1COc1ccc(C(N)=O)cc1 (centres undefined),5.62 µM (active),2.83 µM (active),inactive,–,inactive,–,–,14.1 µM (active),–,–
COc1ccc(C2=Nn3c(nnc3-c3ccc(OC)c(OC)c3)SC2)c(OC)c1,inactive,inactive,inactive,inactive,inactive,6.34 µM (active),–,–,–,–
O=C1c2ccccc2C(=O)N1c1ncccc1O,inactive,inactive,inactive,inactive,inactive,inactive,–,–,–,–
O=C(Nc1ccc2ccccc2c1)Nc1nnc(-c2cccnc2)s1,inactive,inactive,inactive,–,inactive,–,–,12.7 µM (active),–,–
COc1ccc(CN(Cc2ccccc2)C(=O)c2ccccc2O)cc1,inactive,inactive,inactive,–,inactive,–,–,inactive,–,–
CCCCN(C)C(=O)Cn1nc(-c2ccncc2)ccc1=O,inactive,inactive,inactive,–,inactive,–,–,inactive,–,–
CN(Cc1cccs1)c1ncnc2ccc(-c3ccc4cnn(C)c4c3)cc12,inactive,inactive,inactive,inactive,inactive,inactive,–,–,–,–
Nc1nnc(-c2cccc3ccccc23)o1,inactive,inactive,inactive,inactive,inactive,inactive,–,–,–,–
CCN(CC)CCOc1ccc(/C(=C(\Cl)c2ccccc2)c2ccccc2)cc1,inactive,inactive,inactive,–,inactive,inactive,inactive,inactive,18.6 µM (active),23.5 µM (active)
O=C(NCCc1nc2ccccc2n1CCOc1cccc(Br)c1)C1CCCCC1,inactive,inactive,inactive,–,inactive,–,–,inactive,–,–
CC(=O)N1CCN(C(=S)Nc2cc(C)ccn2)CC1,inactive,inactive,inactive,–,inactive,–,–,inactive,–,–
Cc1cccc(C[C@H](C(=O)O)N2C(=O)c3ccc(C(=O)O)cc3C2=O)c1,inactive,inactive,inactive,inactive,inactive,inactive,–,–,–,–
CN(C)CCCNc1ncnc2ccc(-c3ccc4c(c3)OCO4)cc12,inactive,inactive,inactive,inactive,inactive,inactive,–,–,–,–
O=C(Cc1ccc(Cl)c(Cl)c1)Nc1ccc(S(=O)(=O)Nc2cccc(C(=O)O)c2)cc1,inactive,inactive,inactive,inactive,inactive,inactive,–,–,–,–
COc1ccc(-c2nc3ccccc3c(=O)n2Cc2ccc(CNC(=O)CO)cc2)cc1COc1ccc(NC(C)=O)cc1,inactive,8.96 µM (active),inactive,–,–,–,–,15.9 µM (active),–,–
Cc1cc(=O)oc2c(C=O)c(O)ccc12,inactive,inactive,inactive,12.7 µM (active),–,8.96 µM (active),–,–,–,–
FC(F)(F)c1ccccc1-c1nc(NCc2ccc(Cl)cc2)c2ccccc2n1,inactive,inactive,inactive,inactive,inactive,inactive,–,–,–,–
CC(C)(C)OC(=O)N1CCN(c2ccc(NCc3ccnc(-c4ccc(C#N)cc4)n3)cc2)CC1,0.504 µM (active),0.357 µM (active),0.282 µM (active),–,inactive,–,–,inactive,–,–
Cc1cccc(-n2cnc3cc(C(=O)N4CCCC(C)(C)C4)ccc32)c1,inactive,inactive,inactive,–,inactive,–,–,inactive,–,–
O=C(O)c1cccc(-n2cccc2)c1,inactive,inactive,inactive,inactive,inactive,inactive,–,–,–,–
COc1cccc(CNc2ccc([S+](=O)([O-])Nc3cc4ccccc4s3)cc2)c1O,inactive,inactive,inactive,11.3 µM (active),inactive,inactive,–,–,–,–
O=S1(=O)N=C(Oc2ccccc2F)c2ccccc21,inactive,inactive,inactive,–,inactive,–,–,inactive,–,–
